# From PubChem BioAssay AID651958 (The Scripps Research Institute Molecular Screening Center, 2012)
# Hit rate of the full screen: of about 370,000 compounds, about 2,000 (0.54%) were called active. No stated cut-off is given here; in the data, active means inhibition above about 30%; inactive means the rest. For the sample, actives were picked, then their nearest neighbours and some compounds at random.
# Test system: Crimean-Congo hemorrhagic fever virus L polyprotein viral ovarian tumor (vOTU) protease domain
# Assay: CCHFV vOTU protease inhibitors, primary screen, biochemical, Pep-AMC substrate, fluorescence (AID 651958); further: 0% = vehicle wells with enzyme and 100% = no enzyme wells
# Settings: at 11.5 µM, stronger effect = higher value
row,Structure (SMILES),inhibition
1,Cc1ccc2[nH]c(=O)c(CC=C(Cl)Cl)c(C)c2c1,3.16% (inactive)
2,Cc1noc(/C=C/c2ccco2)c1S(=O)(=O)N1CCC(C(=O)Nc2ccc(Cl)cn2)CC1,2.84% (inactive)
3,Clc1ccc(C2=CSC3=Nc4cccc5cccc(c45)N23)cc1,103% (active)
4,CCOc1ccc(C(=O)Nc2ccc(S(=O)(=O)NCC3CCCO3)cc2)cc1OCC (configuration not stated),35% (active)
5,N#CC1=C(N)Oc2c(c(=O)oc3ccccc23)C1c1ccccc1OC(=O)c1cccs1 (configuration not stated),2.95% (inactive)
6,COc1ccccc1C1C(C#N)=C(N)Oc2c1c(-c1ccccc1)nn2-c1ccccc1 (configuration not stated),31% (active)
7,O=C(O)Cc1csc(NC(=O)CSc2nnnn2-c2ccc(O)cc2)n1,-4.88% (inactive)
8,COC(=O)C1=C(Nc2ccc(C)cc2)C=C(C)C(C(=O)OC)C1c1ccc(F)cc1 (configuration not stated),15.8% (inactive)
9,CN1[C@H](Cc2ccccc2)COc2cccc(N3CCSCC3)c2S1(=O)=O,-7.16% (inactive)
10,[2H]C(CCOS(N)(=O)=O)c1ccccc1 (configuration not stated),-9.88% (inactive)
11,Cc1ccc(N(CCC(=O)O)S(=O)(=O)c2cccc(C(F)(F)F)c2)cc1,-2.86% (inactive)
12,COc1ccccc1C(=O)NCCC(=O)NN1C(=O)NC2(CCCCC2)C1=O,-3.82% (inactive)
13,COc1ccccc1N=Nc1c(O)[nH]c(=S)[nH]c1=O,38.1% (active)
14,O=S1(=O)CC(N2CCN(CCO)CC2)CN1Cc1cn(Cc2ccc(Cl)cc2)nn1 (configuration not stated),-2.07% (inactive)
15,Cc1ccc(NS(=O)(=O)c2ccc(N/N=C/c3ccccc3OCC(=O)O)c([N+](=O)[O-])c2)c(C)c1,49.3% (active)
16,Cc1ccc(OCc2nnc(SC/C=C/c3ccccc3)n2Cc2ccco2)cc1,31.9% (active)
17,O=C(OCC(=O)c1cccs1)c1ccc([N+](=O)[O-])o1,31.4% (active)
18,CCCCC[C@@H]1C=C(C(=O)O)[C@H](c2ccc(C#N)cc2)N1S(=O)(=O)c1ccc(C)cc1,16.8% (inactive)
19,C=CCC[C@@H](CCCCC)OC(=O)/C=C/[C@@H](O)[C@H](O)C[C@H](O)CC=C,32.8% (active)

row,Structure (SMILES),inhibition
1,Cc1ccc(C)c(OCCC(=O)OCC(=O)NC(=O)NCc2ccccc2)c1,0.04% (inactive)
2,CSCCC(NS(=O)(=O)c1ccc2c(c1)oc(=O)n2C)C(=O)NC1CCCc2ccccc21 (configuration not stated),7.61% (inactive)
3,O=C(O)c1ccc(NS(=O)(=O)c2ccc3c(c2)C(=O)c2cc(S(=O)(=O)Nc4ccc(C(=O)O)cc4)ccc2-3)cc1,14.6% (inactive)
4,CCCS(=O)(=O)NC(=O)C1(C)CCCN(C(=O)c2cc(C)on2)C1 (configuration not stated),-4.97% (inactive)
5,CCC(=O)N(C)C(c1ccccc1Cl)c1nnnn1-c1c(C)cccc1C (configuration not stated),-4.14% (inactive)
6,O=C(CCl)N(Cc1cccc([N+](=O)[O-])c1)c1cccc(Cl)c1,0.95% (inactive)
7,CC1(C)CN(CCc2ccccc2)C(=O)[C@H]1CC(=O)Nc1ccc(Br)cc1,21.8% (inactive)
8,CN(C)c1ccc(NC(=O)CSc2n[nH]c(-c3ccco3)n2)cc1,4.49% (inactive)
9,CN(Cc1c(F)cccc1Cl)C(=O)COC(=O)Cn1cnc2ccccc2c1=O,-6.54% (inactive)
10,COc1ccc(CN2CCC(C)(Oc3cccc(F)c3)C2)c2ccccc12 (configuration not stated),10% (inactive)
11,CC1=C2C(=O)C3C(CC=C4CC(OC5OC(O)C(O)C(O)C5CO)CCC43C)C2CCC12OC1CC(C)CNC1C2C (configuration not stated),-3.46% (inactive)
12,CCN(CC(=O)Nc1c(F)cccc1F)C(=O)c1ccc(-c2ccccc2)cc1,-7.05% (inactive)
13,Cc1nc2c(C(=O)NCc3cccs3)cnn2c(C)c1Cc1ccc(F)cc1,4.83% (inactive)
14,COC(=O)[C@]12C[C@H](CC(=O)NCc3ccc(C)o3)C(=O)N(CCC3=CCCCC3)C1=C[C@H](C(C)(C)C)O[C@@H]2C,29.6% (active)
15,Cn1c(=NC(=O)c2ccc3c(c2)OCCO3)sc2cc(S(C)(=O)=O)ccc21,-4.23% (inactive)
16,COc1ccc(C(=O)OCC(=O)c2ccc(C)c(S(=O)(=O)N3CCOCC3)c2)cc1OC,-12.5% (inactive)
17,COc1cccc(NC(=O)C2C(c3ccccc3)C2(Cl)Cl)c1 (configuration not stated),-4.86% (inactive)
18,CC(=O)c1c(N)n(C)c(=O)n(C)c1=O,5.25% (inactive)
19,c1ccc(N2Cc3ccccc3-n3nncc3C2)nc1,-2.36% (inactive)

row,Structure (SMILES),inhibition
1,COC(=O)[C@]12C[C@H](CC(=O)NCc3ccccc3)C(=O)N(CCC3=CCCCC3)C1=C[C@H](C(C)C)O[C@@H]2C1CC1,23.1% (inactive)
2,Cc1ccc(NC(=S)NCCN2CCOCC2)cc1,36.5% (active)
3,NNC(=O)c1cccc(COCC(F)(F)C(F)F)c1,-1.18% (inactive)
4,CCOC(=O)N/N=C1\CC(C)S(=O)(=O)c2ccc(Cl)cc21 (configuration not stated),-1.67% (inactive)
5,Cc1ccc(NC(=S)N2CCN(c3ncccn3)CC2)cc1C,2.37% (inactive)
6,COc1ccc(CN2C(=O)C(CC(=O)NCc3cccc4ccccc34)CC(C(=O)N3CCOCC3)=C2C)cc1 (configuration not stated),7.84% (inactive)
7,COc1ccc(C(=O)N2CCCC(C(=O)c3ccccc3OC)C2)cc1OC (configuration not stated),4.28% (inactive)
8,COc1ccc(C(=O)N2CCN(c3ccc(C(C)=O)cc3F)CC2)cc1S(=O)(=O)NC1CC1,12.2% (inactive)
9,CCCNC(=O)C1(C)CCN(C(=O)c2cc(F)ccc2C)C1 (configuration not stated),6.2% (inactive)
10,CC(C)c1ccc(O)c(CN2CCN(c3ccccc3)CC2)c1,-12.4% (inactive)
11,O=[N+]([O-])c1cc(S(=O)(=O)Nc2cccc(Cl)c2)ccc1N=Nc1c(O)[nH]c2ccccc12,-13% (inactive)
12,COc1c(F)c(F)c(-c2csc(N)n2)c(F)c1F,-1.03% (inactive)
13,CCOC(=O)N1CCC(NC(=O)Cc2cn(C)c3ccccc23)CC1,3.03% (inactive)
14,Cc1cccc(C)c1NC(=O)CNC(=O)Cc1ccc(Br)cc1,-10.5% (inactive)
15,CC(Oc1cccc(Cl)c1)C(=O)Nc1ccc(S(=O)(=O)Nc2ncccn2)cc1 (configuration not stated),-1.27% (inactive)
16,Clc1ccc(CSc2nnc([C@@H]3CCCN3)o2)cc1,2.88% (inactive)
17,CNc1ccc(SC#N)cc1,7.09% (inactive)
18,CCOC(=O)N(C)c1c(CC)nc2c(OCc3ccccc3C(=O)OC)cccn12,15.9% (inactive)
19,COC(=O)[C@@]12C[C@@H](CC(=O)NCc3cccc(C(F)(F)F)c3)C(=O)N(Cc3ccco3)C1=CCC(C)(C)C2,34.5% (active)
